An excerpt weighted towards active compounds, which were near 6.1% of everything screened.
TGFb inhibitor: TGF-b pathway inhibition; HepG2 CAGA-GFP TGF-b/SMAD3 reporter, GFP fluorescence, 18 h; TGF-beta stimulated, 500 pg/mL final; Potency, µM (highest dose often 46.1 µM), most hits filed as inhibitors; 410,000 compounds, 1.2% hits; further: nearly all actives have a fitted effect of over 65% in size
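GFP signal (ex488/em500-530) from TGF-beta-stimulated HEPG2 CAGA-GFP cells, 500 pg/mL final, 18 h at 37 degrees C in DMEM plus 1% FBS, normalized to unstimulated and DMSO-stimulated controls.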
Gal4-VP16 FLuc: inhibits Gal4-VP16 luciferase reporter, ROR gamma counter-screen | Drosophila S2 Gal4-VP16 UAS-luciferase, luminescence, 20 h | Potency, µM (highest dose often 53.6 µM), usual class: inhibitors | 310,000 compounds, 3.5% hits | AID 2546;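 further: Gal4-VP16 expression switched on by copper sulfate through the metallothionein promoter; nearly all actives have a fitted effect of over 50% in size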
S2 tox: reduces viability in counter-screen for ATXN expression inhibitors | S2 cells (HEK-293 line with an ATXN2-luciferase reporter) viability, CellTiter-Fluor protease fluorescence, 24 h | Potency, µM (highest dose often 56.7 µM), most hits filed as cytotoxic | 400,000 compounds, 0.49% hits; further: nearly all actives have a fitted effect of over 40% in size
RORgamma inh: blocks mouse ROR gamma transcriptional activity; P51450; Potency, µM (series often up to 53.6 µM), hits mostly inhibitors; 310,000 compounds, 5.4% hits; Drosophila S2 Gal4-RORgamma UAS-luciferase reporter, 20 h; further: nearly all actives have a fitted effect of over 60% in size
Target sequence (P51450 whole entry, looked up, the tested form may be a part): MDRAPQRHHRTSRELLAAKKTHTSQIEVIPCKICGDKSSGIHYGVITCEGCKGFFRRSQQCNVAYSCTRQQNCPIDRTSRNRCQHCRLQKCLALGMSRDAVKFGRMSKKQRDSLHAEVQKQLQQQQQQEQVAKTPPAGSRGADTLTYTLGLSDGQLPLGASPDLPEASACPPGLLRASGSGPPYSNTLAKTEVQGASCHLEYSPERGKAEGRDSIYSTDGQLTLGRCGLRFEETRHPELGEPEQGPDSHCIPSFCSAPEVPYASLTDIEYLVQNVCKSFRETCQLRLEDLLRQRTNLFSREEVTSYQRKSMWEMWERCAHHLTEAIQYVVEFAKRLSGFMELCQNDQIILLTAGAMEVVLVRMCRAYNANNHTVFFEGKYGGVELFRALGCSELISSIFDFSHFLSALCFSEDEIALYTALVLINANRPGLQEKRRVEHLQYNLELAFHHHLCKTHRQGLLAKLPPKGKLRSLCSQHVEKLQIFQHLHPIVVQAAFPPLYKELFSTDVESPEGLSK
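In this cell-based reporter format, copper sulfate (700 uM final) drives Gal4–ROR gamma fusion expression from a metallothionein promoter in Drosophila Schneider cells; compounds preincubated 1 hr, reporter read after 20 hr at ambient temperature.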
HepG2 tox: HepG2 cytotoxicity, counter-screen for TGF-b inhibitors; HepG2 CAGA-GFP viability, ATP luminescence, 18 h; Potency, µM (series often up to 46.1 µM), usual class: cytotoxic; 410,000 compounds, 0.76% hits; AID 588856
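CellTiter-Glo luminescence gave cytotoxicity after 18 hours at 37 degrees C. The cells were HepG2 CAGA-GFP in 1% FBS DMEM, stimulated with 500 pg/mL TGF-beta after compound addition. %Activity was normalised to no-cell wells (complete cell-killing) and DMSO (no toxicity), and curves were fitted and classified.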
ATXN2 expr inh: ATXN2 expression inhibition; AID 1745845; HEK-293 ATXN2-luciferase reporter, luminescence, 24 h; Potency, µM (series often up to 57 µM), most hits filed as inhibitors; 360,000 compounds, 0.72% hits; further: nearly all actives have a fitted effect of over 55% in size
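qHTS (up to 57 uM final) was run with 24 h compound exposure of reporter cells at 37 °C. Each well was multiplexed: SteadyGlo luminescence measured ATXN2-luciferase expression after a fluorogenic Gly-Phe-AFC viability readout (25 uM final).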
Of the large screens only hits and unclear results are named; the others gave an inactive call; ! = a repeat was not active. The call rests on the fitted dose curve; in most records, active means well fitted curve in the direction sought with a large enough effect; inconclusive means small, poorly fitted or top-dose-only effect, or another doubt; inactive means no such curve, though single readings can be large; an effect the other way counts as inactive or inconclusive.

COc1ccc(C2CC(c3ccccc3)Oc3c(C)ccc(C(C)C)c32)cc1 (stereo not given)	TGFb inhibitor inconclusive (no result: S2 tox, ATXN2 expr inh)
CCN(CC)CCOC(=O)c1ccc(NC(=O)Cn2ncc3c2-c2cc(C)ccc2OC3)cc1	S2 tox inconclusive (no result: Gal4-VP16 FLuc, RORgamma inh)
Cc1cccc(C)c1OCC(=O)N(Cc1ccco1)Cc1ccco1	none (no result: Gal4-VP16 FLuc, S2 tox, RORgamma inh, ATXN2 expr inh)
COc1cc2ccccc2cc1C(=O)Nc1ccc(N2CCN(C)CC2)cc1	HepG2 tox 12.6µM (no result: S2 tox, ATXN2 expr inh)
O=c1[nH]c(C2CC2)nc2sc3c(c12)CCCC3	S2 tox inconclusive
Cc1cccc(NC(=O)C2CCCN(S(=O)(=O)c3ccc(Br)s3)C2)c1 (stereo not given)	TGFb inhibitor inconclusive, S2 tox inconclusive (no result: Gal4-VP16 FLuc, RORgamma inh)
CCOc1ccc(-n2c(C)nc3cc(C(=O)NC4CCCC4)ccc32)cc1	none (no result: Gal4-VP16 FLuc, RORgamma inh)
COc1ccc(C2/C=C\CN(C(=O)C3CC3)C(Cc3ccccc3)C(=O)N2Cc2ccc(F)cc2)cc1 (stereo not given)	TGFb inhibitor inconclusive, Gal4-VP16 FLuc inconclusive, RORgamma inh 10µM (no result: S2 tox, ATXN2 expr inh)
Cn1ncc2c(Nc3ccc(Br)cc3)nc(Nc3ccc(Br)cc3)nc21	TGFb inhibitor 11µM, Gal4-VP16 FLuc inconclusive
Cc1ccc(NC(=S)NCCc2ccccc2)c(C)c1	Gal4-VP16 FLuc 3.5µM, RORgamma inh 2µM
CCOc1cc(C(c2c(C)[nH]n(-c3ccccc3)c2=O)c2c(C)[nH]n(-c3ccccc3)c2=O)ccc1O	TGFb inhibitor 11µM, HepG2 tox 8.9µM, ATXN2 expr inh inconclusive (no result: Gal4-VP16 FLuc, S2 tox, RORgamma inh)
Cc1cccc(C(=O)N/N=C/c2ccccn2)c1	TGFb inhibitor inconclusive, Gal4-VP16 FLuc 14.1µM, S2 tox inconclusive, RORgamma inh 6.31µM
CN(C)CC/C=C1/c2ccc(F)cc2Sc2ccc(Cl)cc21	TGFb inhibitor inconclusive, S2 tox inconclusive, HepG2 tox 16µM, ATXN2 expr inh inconclusive (no result: Gal4-VP16 FLuc, RORgamma inh)
COc1ccc(C)c2sc(N(Cc3cccnc3)C(=O)c3cccs3)nc12	TGFb inhibitor inconclusive (no result: Gal4-VP16 FLuc, S2 tox, RORgamma inh, ATXN2 expr inh)
NS(=O)(=O)c1cccc(NC(=O)c2cc(=O)c3ccccc3o2)c1	RORgamma inh inconclusive
Fc1ccc(NC(=S)Nc2cccnc2)cc1Cl	none (no result: ATXN2 expr inh)
CN(C)CC1CCC/C(=C\c2ccc(OC(=O)c3ccc(Cl)cc3)cc2)C1=O (stereo not given)	TGFb inhibitor inconclusive, S2 tox 24µM (no result: Gal4-VP16 FLuc, RORgamma inh)
Cn1cccc1CC(=O)NNC(=S)Nc1ccc(Cl)cc1	Gal4-VP16 FLuc inconclusive, RORgamma inh 11.2µM
Cc1ccc(CNC(=O)Cn2c(=O)n(-c3ccc(C)c(F)c3)c(=O)c3sc4ccccc4c32)cc1	none (no result: Gal4-VP16 FLuc, RORgamma inh)
Brc1cc2c(cc1/C=N/Nc1nc3ccccc3s1)OCO2	Gal4-VP16 FLuc inconclusive, S2 tox inconclusive, RORgamma inh 4.5µM
NC(=O)C1CCCN(Cc2ccc3c(c2)CN(Cc2ccccc2)CCO3)C1 (stereo not given)	none (no result: TGFb inhibitor, Gal4-VP16 FLuc, RORgamma inh, HepG2 tox, ATXN2 expr inh)
COc1ccc(-n2c(CNC(=O)c3ccccc3C(F)(F)F)nnc2SC)cc1	none (no result: TGFb inhibitor, Gal4-VP16 FLuc, RORgamma inh, HepG2 tox, ATXN2 expr inh)
O=C(N/N=C/c1cccn1-c1ccc(O)cc1)c1cccc2ccccc12	Gal4-VP16 FLuc 15.8µM, RORgamma inh 17.8µM
O=C(Cc1noc2ccccc12)NNC(=S)Nc1ccc(Cl)cc1	RORgamma inh 11.2µM
COc1ccc(/C=C/C(=O)NC(=S)Nc2ccccc2C(=O)NC2CCCCC2)cc1	S2 tox inconclusive, RORgamma inh 14.1µM, ATXN2 expr inh inconclusive
CC1(C(=O)NC(=S)NNC(=O)c2ccncc2)CCCCC1	TGFb inhibitor inconclusive, Gal4-VP16 FLuc 12.6µM, RORgamma inh 5.01µM
CCN1CCN(CCCNC(=O)c2cc3c(=O)n(C)c4ccccc4c3s2)CC1	S2 tox inconclusive, ATXN2 expr inh inconclusive (no result: Gal4-VP16 FLuc, RORgamma inh)
CC(C)Cn1c(-c2ccccc2)nc(=S)c2c1CCCC2	RORgamma inh 20µM
COc1ccc(CN2CCCC(c3nc(-c4ccncc4)ncc3-c3ccccc3)C2)cc1OC (stereo not given)	none (no result: TGFb inhibitor, Gal4-VP16 FLuc, RORgamma inh, HepG2 tox, ATXN2 expr inh)
CC1CCCN(C(=O)Cn2ncc3c([nH]c4ccccc43)c2=O)C1 (stereo not given)	none (no result: Gal4-VP16 FLuc, RORgamma inh)
C/C(=N\NC(=S)NCCc1ccccc1)c1ccc(Cl)cc1	TGFb inhibitor inconclusive, Gal4-VP16 FLuc 3.2µM, RORgamma inh 3.5µM

Screens (PubChem)
